# Counter-ions that a name gives are not always drawn.
# System: K562 SF3B1 K700E vs K562 SF3B1 WT
# Assay: surviving fraction ratio K562 SF3B1 K700E / K562 SF3B1 WT (each relative to DMSO); higher = less selective killing of SF3B1 K700E cells
# Conditions: 5 days
# Procedure, shortened: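 In 384-well plates holding 250 cells per well, isogenic K562 cells bearing an engineered mutant allele and matched wild-type cells received compounds from an in-house 80-compound library 24 h after seeding. Doses were 0.5, 1, 5, 10, 50, 100, 500 and 1,000 nM, with 5 d of continuous culture. Surviving fractions were taken from CellTiter-Glo readings and normalised to DMSO. The value reported is the mutant-over-wild-type ratio of these fractions.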
smiles,measurement,setting,value
O=C1NC(=NCc2cccs2)S/C1=C\c1ccc2ncccc2c1,surviving fraction ratio K562 SF3B1 K700E / K562 SF3B1 WT,0.2nM,0.909
same,surviving fraction ratio K562 SF3B1 K700E / K562 SF3B1 WT,0.4nM,0.855
same,surviving fraction ratio K562 SF3B1 K700E / K562 SF3B1 WT,2nM,0.878
same,surviving fraction ratio K562 SF3B1 K700E / K562 SF3B1 WT,4nM,0.842
same,surviving fraction ratio K562 SF3B1 K700E / K562 SF3B1 WT,20nM,1.02
same,surviving fraction ratio K562 SF3B1 K700E / K562 SF3B1 WT,40nM,0.921
same,surviving fraction ratio K562 SF3B1 K700E / K562 SF3B1 WT,200nM,0.844
same,surviving fraction ratio K562 SF3B1 K700E / K562 SF3B1 WT,400nM,0.909
C#Cc1cccc(Nc2ncnc3cc(OCCOC)c(OCCOC)cc23)c1 [erlotinib],surviving fraction ratio K562 SF3B1 K700E / K562 SF3B1 WT,0.5nM,0.882
same,surviving fraction ratio K562 SF3B1 K700E / K562 SF3B1 WT,1nM,0.743
same,surviving fraction ratio K562 SF3B1 K700E / K562 SF3B1 WT,5nM,0.852
same,surviving fraction ratio K562 SF3B1 K700E / K562 SF3B1 WT,10nM,0.843
same,surviving fraction ratio K562 SF3B1 K700E / K562 SF3B1 WT,50nM,0.692
same,surviving fraction ratio K562 SF3B1 K700E / K562 SF3B1 WT,100nM,0.788
same,surviving fraction ratio K562 SF3B1 K700E / K562 SF3B1 WT,500nM,0.811
same,surviving fraction ratio K562 SF3B1 K700E / K562 SF3B1 WT,1000nM,0.712
Cc1nc(Nc2ncc(C(=O)Nc3c(C)cccc3Cl)s2)cc(N2CCN(CCO)CC2)n1 [dasatinib],surviving fraction ratio K562 SF3B1 K700E / K562 SF3B1 WT,0.5nM,1.18
same,surviving fraction ratio K562 SF3B1 K700E / K562 SF3B1 WT,1nM,2.2
same,surviving fraction ratio K562 SF3B1 K700E / K562 SF3B1 WT,5nM,1.86
same,surviving fraction ratio K562 SF3B1 K700E / K562 SF3B1 WT,10nM,1.39
same,surviving fraction ratio K562 SF3B1 K700E / K562 SF3B1 WT,50nM,1.23
same,surviving fraction ratio K562 SF3B1 K700E / K562 SF3B1 WT,100nM,1.42
same,surviving fraction ratio K562 SF3B1 K700E / K562 SF3B1 WT,500nM,1.72
same,surviving fraction ratio K562 SF3B1 K700E / K562 SF3B1 WT,1000nM,1.65
Cn1ncnc1[C@H]1c2n[nH]c(=O)c3cc(F)cc(c23)N[C@@H]1c1ccc(F)cc1 [talazoparib],surviving fraction ratio K562 SF3B1 K700E / K562 SF3B1 WT,0.5nM,0.824
same,surviving fraction ratio K562 SF3B1 K700E / K562 SF3B1 WT,1nM,0.778
same,surviving fraction ratio K562 SF3B1 K700E / K562 SF3B1 WT,5nM,0.775
same,surviving fraction ratio K562 SF3B1 K700E / K562 SF3B1 WT,10nM,0.743
same,surviving fraction ratio K562 SF3B1 K700E / K562 SF3B1 WT,50nM,0.552
same,surviving fraction ratio K562 SF3B1 K700E / K562 SF3B1 WT,100nM,0.571
same,surviving fraction ratio K562 SF3B1 K700E / K562 SF3B1 WT,500nM,0.794
CCN(CC)CCNC(=O)c1c(C)[nH]c(/C=C2\C(=O)Nc3ccc(F)cc32)c1C [sunitinib],surviving fraction ratio K562 SF3B1 K700E / K562 SF3B1 WT,0.5nM,1.09
same,surviving fraction ratio K562 SF3B1 K700E / K562 SF3B1 WT,1nM,1.08
same,surviving fraction ratio K562 SF3B1 K700E / K562 SF3B1 WT,5nM,0.928
same,surviving fraction ratio K562 SF3B1 K700E / K562 SF3B1 WT,10nM,1.33
same,surviving fraction ratio K562 SF3B1 K700E / K562 SF3B1 WT,50nM,0.86
same,surviving fraction ratio K562 SF3B1 K700E / K562 SF3B1 WT,100nM,1.2
same,surviving fraction ratio K562 SF3B1 K700E / K562 SF3B1 WT,500nM,0.73
same,surviving fraction ratio K562 SF3B1 K700E / K562 SF3B1 WT,1000nM,0.857
CS(=O)(=O)CCNCc1ccc(-c2ccc3ncnc(Nc4ccc(OCc5cccc(F)c5)c(Cl)c4)c3c2)o1 [lapatinib],surviving fraction ratio K562 SF3B1 K700E / K562 SF3B1 WT,0.5nM,0.726
same,surviving fraction ratio K562 SF3B1 K700E / K562 SF3B1 WT,1nM,0.755
same,surviving fraction ratio K562 SF3B1 K700E / K562 SF3B1 WT,5nM,0.828
same,surviving fraction ratio K562 SF3B1 K700E / K562 SF3B1 WT,10nM,0.669
same,surviving fraction ratio K562 SF3B1 K700E / K562 SF3B1 WT,50nM,0.99
same,surviving fraction ratio K562 SF3B1 K700E / K562 SF3B1 WT,100nM,0.906
same,surviving fraction ratio K562 SF3B1 K700E / K562 SF3B1 WT,500nM,0.898
same,surviving fraction ratio K562 SF3B1 K700E / K562 SF3B1 WT,1000nM,0.665
CCc1cc(Nc2nccc(-c3c(-c4ccc(OC)c(C(=O)Nc5c(F)cccc5F)c4)nc4ccccn34)n2)c(OC)cc1N1CCC(N2CCN(S(C)(=O)=O)CC2)CC1,surviving fraction ratio K562 SF3B1 K700E / K562 SF3B1 WT,0.5nM,0.969
same,surviving fraction ratio K562 SF3B1 K700E / K562 SF3B1 WT,1nM,0.921
same,surviving fraction ratio K562 SF3B1 K700E / K562 SF3B1 WT,5nM,0.92
same,surviving fraction ratio K562 SF3B1 K700E / K562 SF3B1 WT,10nM,0.907
same,surviving fraction ratio K562 SF3B1 K700E / K562 SF3B1 WT,50nM,0.817
same,surviving fraction ratio K562 SF3B1 K700E / K562 SF3B1 WT,100nM,0.805
same,surviving fraction ratio K562 SF3B1 K700E / K562 SF3B1 WT,500nM,0.824
same,surviving fraction ratio K562 SF3B1 K700E / K562 SF3B1 WT,1000nM,0.842
COc1cc2nccc(Oc3ccc(NC(=O)NC4CC4)c(Cl)c3)c2cc1C(N)=O [Lenvatinib],surviving fraction ratio K562 SF3B1 K700E / K562 SF3B1 WT,0.5nM,0.728
same,surviving fraction ratio K562 SF3B1 K700E / K562 SF3B1 WT,1nM,0.787
same,surviving fraction ratio K562 SF3B1 K700E / K562 SF3B1 WT,5nM,0.763
same,surviving fraction ratio K562 SF3B1 K700E / K562 SF3B1 WT,10nM,0.755
same,surviving fraction ratio K562 SF3B1 K700E / K562 SF3B1 WT,50nM,0.815
same,surviving fraction ratio K562 SF3B1 K700E / K562 SF3B1 WT,100nM,0.834
same,surviving fraction ratio K562 SF3B1 K700E / K562 SF3B1 WT,500nM,0.71
same,surviving fraction ratio K562 SF3B1 K700E / K562 SF3B1 WT,1000nM,0.674
CCCCCCCCCCCCCCCC(=O)Nc1ccn([C@@H]2O[C@H](CO)[C@@H](O)[C@@H]2C#N)c(=O)n1 [sapacitabine],surviving fraction ratio K562 SF3B1 K700E / K562 SF3B1 WT,1nM,0.911
same,surviving fraction ratio K562 SF3B1 K700E / K562 SF3B1 WT,10nM,1.11
same,surviving fraction ratio K562 SF3B1 K700E / K562 SF3B1 WT,100nM,0.745
same,surviving fraction ratio K562 SF3B1 K700E / K562 SF3B1 WT,1000nM,1.78
Nc1ccn([C@@H]2O[C@H](CO)[C@@H](O)C2(F)F)c(=O)n1 [gemcitabine.HCl],surviving fraction ratio K562 SF3B1 K700E / K562 SF3B1 WT,0.5nM,0.839
same,surviving fraction ratio K562 SF3B1 K700E / K562 SF3B1 WT,1nM,0.772
same,surviving fraction ratio K562 SF3B1 K700E / K562 SF3B1 WT,5nM,0.465
same,surviving fraction ratio K562 SF3B1 K700E / K562 SF3B1 WT,10nM,0.491
same,surviving fraction ratio K562 SF3B1 K700E / K562 SF3B1 WT,50nM,0.901
same,surviving fraction ratio K562 SF3B1 K700E / K562 SF3B1 WT,100nM,1.16
same,surviving fraction ratio K562 SF3B1 K700E / K562 SF3B1 WT,500nM,1.1
same,surviving fraction ratio K562 SF3B1 K700E / K562 SF3B1 WT,1000nM,1.16
